About 2,000 (36%) of roughly 5,500 compounds were called active. Roughly 18% stayed inconclusive and do not appear here. Rule as the data show it: active = normalized growth mostly below about 0.91 (no sharp cut-off); inconclusive = no clear call, values can overlap the other calls; inactive = mostly above about 0.92. This is one part of the list.
Test: chemical genetic growth profiling, strain panel (AID 1159580);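 also: tested at 20 µM; growth read once vehicle control cultures reached saturation at 30 °C; 1 = growth at the plate median or of vehicle wells; lower values mean less growth of the strain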
Settings: growth OD

Measured: normalized growth

CC(=O)O[C@H]1CC[C@@]2(C)C(=CC(=O)C3C4CCC(C(C)CCCC(C)C)[C@@]4(C)CCC32)C1 (stereo not given in full)
inactive: S. cerevisiae deletion strains, locus YAL013W, strain DEP1, active compounds read low 1.01 | S. cerevisiae deletion strains, locus YAL021C, strain ccr4, active compounds read low 0.992 | S. cerevisiae deletion strains, locus YAL026C, strain drs2, active compounds read low 1.02 | S. cerevisiae deletion strains, locus YAL030W, strain snc1, active compounds read low 0.992 | S. cerevisiae deletion strains, locus YBL061C, strain skt5, active compounds read low 0.988 | S. cerevisiae deletion strains, locus YBR009C, strain hhf1, active compounds read low 1.01 | S. cerevisiae deletion strains, locus YBR021W, strain FUR4, active compounds read low 0.999 | S. cerevisiae deletion strains, locus YBR023C, strain chs3, active compounds read low 0.985 | S. cerevisiae deletion strains, locus YBR171W, strain sec66, active compounds read low 0.996 | S. cerevisiae deletion strains, locus YBR229C, strain ROT2, active compounds read low 1 | S. cerevisiae deletion strains, locus YBR231C, strain swc5, active compounds read low 1.02 | S. cerevisiae deletion strains, locus YBR279W, strain paf1, active compounds read low 0.996 | S. cerevisiae deletion strains, locus YCL011C, strain gbp2, active compounds read low 0.994 | S. cerevisiae deletion strains, locus YCL016C, strain dcc1, active compounds read low 0.99 | S. cerevisiae deletion strains, locus YCL029C, strain bik1, active compounds read low 0.986 | S. cerevisiae deletion strains, locus YCL061C, strain MRC1, active compounds read low 1 | S. cerevisiae deletion strains, locus YCL069W, strain vba3, active compounds read low 0.997 | S. cerevisiae deletion strains, locus YCR088W, strain abp1, active compounds read low 0.995 | S. cerevisiae deletion strains, locus YDL005C, strain med2, active compounds read low 0.971 | S. cerevisiae deletion strains, locus YDL035C, strain GPR1, active compounds read low 1.02 | S. cerevisiae deletion strains, locus YDL040C, strain nat1, active compounds read low 0.991 | S. cerevisiae deletion strains, locus YDL074C, strain BRE1, active compounds read low 1.04 | S. cerevisiae deletion strains, locus YDL101C, strain DUN1, active compounds read low 1 | S. cerevisiae deletion strains, locus YDL185W, strain tfp1, active compounds read low 1.02 | S. cerevisiae deletion strains, locus YDL192W, strain arf1, active compounds read low 1 | S. cerevisiae deletion strains, locus YDR001C, strain nth1, active compounds read low 0.99 | S. cerevisiae deletion strains, locus YDR069C, strain doa4, active compounds read low 0.992 | S. cerevisiae deletion strains, locus YDR101C, strain arx1, active compounds read low 1 | S. cerevisiae deletion strains, locus YDR137W, strain rgp1, active compounds read low 1.01 | S. cerevisiae deletion strains, locus YDR150W, strain NUM1, active compounds read low 0.998 | S. cerevisiae deletion strains, locus YDR159W, strain sac3, active compounds read low 1.01 | S. cerevisiae deletion strains, locus YDR162C, strain NBP2, active compounds read low 1.01 | S. cerevisiae deletion strains, locus YDR195W, strain ref2 0.977 | S. cerevisiae deletion strains, locus YDR297W, strain sur2, active compounds read low 0.995 | S. cerevisiae deletion strains, locus YDR318W, strain mcm21, active compounds read low 0.978 | S. cerevisiae deletion strains, locus YDR334W, strain swr1, active compounds read low 0.994 | S. cerevisiae deletion strains, locus YDR335W, strain msn5, active compounds read low 0.993 | S. cerevisiae deletion strains, locus YDR388W, active compounds read low 0.979 | S. cerevisiae deletion strains, locus YDR392W, strain spt3, active compounds read low 0.944 | S. cerevisiae deletion strains, locus YDR502C, strain sam2, active compounds read low 1 | S. cerevisiae deletion strains, locus YEL003W, strain gim4, active compounds read low 1.01 | S. cerevisiae deletion strains, locus YEL037C, strain rad23, active compounds read low 0.994 | S. cerevisiae deletion strains, locus YEL061C, strain CIN8 (second series), active compounds read low 0.995 | S. cerevisiae deletion strains, locus YEL061C, strain CIN8, active compounds read low 1 | S. cerevisiae deletion strains, locus YER015W, strain faa2, active compounds read low 0.996 | S. cerevisiae deletion strains, locus YER016W, strain bim1, active compounds read low 0.989 | S. cerevisiae deletion strains, locus YER110C, active compounds read low 0.982 | S. cerevisiae deletion strains, locus YER111C, strain swi4, active compounds read low 0.999 | S. cerevisiae deletion strains, locus YER155C, strain BEM2 (second series), active compounds read low 1.01 | S. cerevisiae deletion strains, locus YER155C, strain BEM2, active compounds read low 1.01 | S. cerevisiae deletion strains, locus YER167W, strain BCK2, active compounds read low 1.01 | S. cerevisiae deletion strains, locus YFR010W, strain ubp6, active compounds read low 1.01 | S. cerevisiae deletion strains, locus YGL078C, strain dbp3, active compounds read low 1.02 | S. cerevisiae deletion strains, locus YGL086W, strain mad1, active compounds read low 1.01 | S. cerevisiae deletion strains, locus YGL167C, strain pmr1, active compounds read low 0.993 | S. cerevisiae deletion strains, locus YGL173C, strain kem1, active compounds read low 0.978 | S. cerevisiae deletion strains, locus YGL227W, strain vid30, active compounds read low 0.984 | S. cerevisiae deletion strains, locus YGL240W, strain doc1, active compounds read low 1.01 | S. cerevisiae deletion strains, locus YGL248W, strain PDE1, active compounds read low 0.987 | S. cerevisiae deletion strains, locus YGL253W, strain hxk2, active compounds read low 0.993 | S. cerevisiae deletion strains, locus YGR135W, strain pre9, active compounds read low 0.984 | S. cerevisiae deletion strains, locus YGR252W, strain gcn5, active compounds read low 1.07 | S. cerevisiae deletion strains, locus YHR013C, strain ard1, active compounds read low 0.994 | S. cerevisiae deletion strains, locus YHR027C, strain rpn1, active compounds read low 0.994 | S. cerevisiae deletion strains, locus YHR030C, strain SLT2, active compounds read low 1 | S. cerevisiae deletion strains, locus YHR079C, strain IRE1 (second series), active compounds read low 0.991 | S. cerevisiae deletion strains, locus YHR094C, strain hxt1, active compounds read low 0.975 | S. cerevisiae deletion strains, locus YHR129C, strain ARP1, active compounds read low 0.999 | S. cerevisiae deletion strains, locus YHR142W, strain chs7, active compounds read low 0.979 | S. cerevisiae deletion strains, locus YHR200W, strain rpn10, active compounds read low 0.985 | S. cerevisiae deletion strains, locus YIL066C, strain RNR3, active compounds read low 1 | S. cerevisiae deletion strains, locus YIL073C, strain SPO22, active compounds read low 1.03 | S. cerevisiae deletion strains, locus YIL125W, strain kgd1, active compounds read low 1.01 | S. cerevisiae deletion strains, locus YIR030C, strain dcg1, active compounds read low 0.989 | S. cerevisiae deletion strains, locus YJL092W, strain hpr5, active compounds read low 0.99 | S. cerevisiae deletion strains, locus YJL095W, strain BCK1 (second series), active compounds read low 0.982 | S. cerevisiae deletion strains, locus YJL095W, strain BCK1, active compounds read low 1.01 | S. cerevisiae deletion strains, locus YJL115W, strain asf1, active compounds read low 0.981 | S. cerevisiae deletion strains, locus YJL129C, strain trk1, active compounds read low 0.989 | S. cerevisiae deletion strains, locus YJL134W, strain LCB3, active compounds read low 1.01 | S. cerevisiae deletion strains, locus YJL154C, strain vps35, active compounds read low 0.999 | S. cerevisiae deletion strains, locus YJL164C, strain tpk1, active compounds read low 1 | S. cerevisiae deletion strains, locus YJL166W, strain qcr8, active compounds read low 0.998 | S. cerevisiae deletion strains, locus YJL168C, strain set2, active compounds read low 0.976 | S. cerevisiae deletion strains, locus YJL187C, strain SWE1 (second series), active compounds read low 1.01 | S. cerevisiae deletion strains, locus YJL187C, strain SWE1, active compounds read low 0.991 | S. cerevisiae deletion strains, locus YJR043C, strain POL32, active compounds read low 1.01 | S. cerevisiae deletion strains, locus YJR075W, strain HOC1, active compounds read low 1 | S. cerevisiae deletion strains, locus YKL009W, strain mrt4, active compounds read low 1.04 | S. cerevisiae deletion strains, locus YKL068W, active compounds read low 1 | S. cerevisiae deletion strains, locus YKL085W, strain MDH1 (second series), active compounds read low 1 | S. cerevisiae deletion strains, locus YKL085W, strain MDH1, active compounds read low 1 | S. cerevisiae deletion strains, locus YKL160W, strain elf1, active compounds read low 0.996 | S. cerevisiae deletion strains, locus YKR001C, strain vps1, active compounds read low 1.03 | S. cerevisiae deletion strains, locus YKR026C, strain gcn3, active compounds read low 0.994 | S. cerevisiae deletion strains, locus YKR091W, strain srl3, active compounds read low 0.994 | S. cerevisiae deletion strains, locus YLL001W, strain dnm1, active compounds read low 0.984 | S. cerevisiae deletion strains, locus YLL026W, active compounds read low 1 | S. cerevisiae deletion strains, locus YLL041C, strain sdh2, active compounds read low 0.993 | S. cerevisiae deletion strains, locus YLR027C, strain aat2, active compounds read low 1 | S. cerevisiae deletion strains, locus YLR039C, strain RIC1, active compounds read low 1.03 | S. cerevisiae deletion strains, locus YLR058C, strain SHM2, active compounds read low 0.999 | S. cerevisiae deletion strains, locus YLR102C, strain apc9, active compounds read low 0.975 | S. cerevisiae deletion strains, locus YLR221C, strain rsa3, active compounds read low 0.983 | S. cerevisiae deletion strains, locus YLR258W, strain gsy2, active compounds read low 1.01 | S. cerevisiae deletion strains, locus YLR262C, strain YPT6 (second series), active compounds read low 0.996 | S. cerevisiae deletion strains, locus YLR262C, strain YPT6, active compounds read low 1.02 | S. cerevisiae deletion strains, locus YLR268W, strain sec22, active compounds read low 1.02 | S. cerevisiae deletion strains, locus YLR320W, strain mms22, active compounds read low 0.991 | S. cerevisiae deletion strains, locus YLR330W, strain CHS5, active compounds read low 1 | S. cerevisiae deletion strains, locus YLR342W, strain FKS1 (second series), active compounds read low 1.03 | S. cerevisiae deletion strains, locus YLR342W, strain FKS1, active compounds read low 0.993 | S. cerevisiae deletion strains, locus YLR357W, strain rsc2, active compounds read low 0.983 | S. cerevisiae deletion strains, locus YLR370C, strain arc18, active compounds read low 0.994 | S. cerevisiae deletion strains, locus YLR371W, strain rom2, active compounds read low 0.977 | S. cerevisiae deletion strains, locus YLR384C, strain iki3, active compounds read low 0.971 | S. cerevisiae deletion strains, locus YLR418C, strain cdc73, active compounds read low 1.02 | S. cerevisiae deletion strains, locus YML016C, strain PPZ1, active compounds read low 1 | S. cerevisiae deletion strains, locus YML032C, strain rad52, active compounds read low 0.985 | S. cerevisiae deletion strains, locus YML120C, strain ndi1, active compounds read low 0.997 | S. cerevisiae deletion strains, locus YML124C, strain tub3, active compounds read low 0.988 | S. cerevisiae deletion strains, locus YMR058W, strain fet3, active compounds read low 1 | S. cerevisiae deletion strains, locus YMR078C, strain ctf18, active compounds read low 0.988 | S. cerevisiae deletion strains, locus YMR125W, strain sto1, active compounds read low 0.997 | S. cerevisiae deletion strains, locus YMR129W, active compounds read low 0.989 | S. cerevisiae deletion strains, locus YMR205C, strain PFK2, active compounds read low 0.993 | S. cerevisiae deletion strains, locus YMR223W, strain ubp8, active compounds read low 0.983 | S. cerevisiae deletion strains, locus YMR231W, strain pep5, active compounds read low 1 | S. cerevisiae deletion strains, locus YMR307W, strain GAS1, active compounds read low 1.07 | S. cerevisiae deletion strains, locus YNL067W, strain RPL9B, active compounds read low 1.01 | S. cerevisiae deletion strains, locus YNL071W, strain lat1, active compounds read low 0.994 | S. cerevisiae deletion strains, locus YNL128W, strain TEP1, active compounds read low 1.04 | S. cerevisiae deletion strains, locus YNL209W, strain ssb2, active compounds read low 0.997 | S. cerevisiae deletion strains, locus YNL233W, strain BNI4, active compounds read low 1.01 | S. cerevisiae deletion strains, locus YNL248C, strain rpa49, active compounds read low 1.01 | S. cerevisiae deletion strains, locus YNL250W, strain rad50, active compounds read low 1 | S. cerevisiae deletion strains, locus YNL271C, strain bni1, active compounds read low 1.01 | S. cerevisiae deletion strains, locus YNL298W, strain CLA4, active compounds read low 1.01 | S. cerevisiae deletion strains, locus YNL307C, strain MCK1, active compounds read low 0.985 | S. cerevisiae deletion strains, locus YNL322C, strain KRE1 (second series), active compounds read low 0.983 | S. cerevisiae deletion strains, locus YNR049C, strain mso1, active compounds read low 0.993 | S. cerevisiae deletion strains, locus YNR052C, strain pop2, active compounds read low 0.975 | S. cerevisiae deletion strains, locus YOL006C, strain TOP1, active compounds read low 1.05 | S. cerevisiae deletion strains, locus YOL012C, strain htz1 0.955 | S. cerevisiae deletion strains, locus YOL147C, strain pex11, active compounds read low 0.982 | S. cerevisiae deletion strains, locus YOR001W, strain rrp6, active compounds read low 1.01 | S. cerevisiae deletion strains, locus YOR061W, strain CKA2, active compounds read low 1.01 | S. cerevisiae deletion strains, locus YOR069W, strain VPS5, active compounds read low 1.01 | S. cerevisiae deletion strains, locus YOR070C, strain gyp1, active compounds read low 0.987 | S. cerevisiae deletion strains, locus YOR080W, strain dia2, active compounds read low 0.996 | S. cerevisiae deletion strains, locus YOR083W, strain WHI5, active compounds read low 0.98 | S. cerevisiae deletion strains, locus YOR106W, strain vam3, active compounds read low 1.01 | S. cerevisiae deletion strains, locus YOR136W, strain idh2, active compounds read low 0.995 | S. cerevisiae deletion strains, locus YOR144C, strain elg1, active compounds read low 0.99 | S. cerevisiae deletion strains, locus YOR184W, strain ser1, active compounds read low 0.998 | S. cerevisiae deletion strains, locus YOR265W, strain rbl2, active compounds read low 1 | S. cerevisiae deletion strains, locus YOR270C, strain vph1, active compounds read low 0.968 | S. cerevisiae deletion strains, locus YOR290C, strain snf2, active compounds read low 0.974 | S. cerevisiae deletion strains, locus YOR316C, strain cot1, active compounds read low 0.977 | S. cerevisiae deletion strains, locus YPL051W, strain arl3, active compounds read low 1 | S. cerevisiae deletion strains, locus YPL078C, strain atp4, active compounds read low 0.995 | S. cerevisiae deletion strains, locus YPL106C, strain sse1, active compounds read low 0.978 | S. cerevisiae deletion strains, locus YPL240C, strain hsp82, active compounds read low 0.993 | S. cerevisiae deletion strains, locus YPL241C, strain CIN2, active compounds read low 1 | S. cerevisiae deletion strains, locus YPR119W, strain clb2, active compounds read low 0.982 | S. cerevisiae deletion strains, locus YPR141C, strain kar3, active compounds read low 0.993 | S. cerevisiae deletion strains, locus YPR163C, strain tif3, active compounds read low 0.981 | S. cerevisiae deletion strains, locus YPR167C, strain met16, active compounds read low 0.984 | S. cerevisiae deletion strains, strain wtn01, active compounds read low 1.05 | S. cerevisiae strains, strain wild type, active compounds read low 1.01

From PubChem BioAssay AID1159580 (chemical genetic matrix, 2015)
